Inconclusive results are not listed. Activity calls are given as the source filed them. Calls come from the whole dose curve; as a rule, active = well fitted cell-killing curve with a large enough effect; inconclusive = small, poorly fitted or top-dose-only effect, or effect the other way; inactive = no such curve, though single readings can be large or run the other way.
Legend:
[1] = Quantitative High-Throughput drug screen in 47 multiple myeloma cell lines against the NCATS MIPE library collection: MM1R_ATCC cell viability assay (AID 1918981); note: nearly all actives have a fitted effect of over 35% in size; note: potency is the fitted concentration of half-maximal effect
How it was run: (§1)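 MIPE 4.0 approved/investigational drugs; 500 cells/well; 48 h 37 °C humidified 5% CO2; CTG luminescence readout; DMSO = 100%, media = 0% viability.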

[2] = Quantitative High-Throughput drug screen in 47 multiple myeloma cell lines against the NCATS MIPE library collection: LP1_DSMZ cell viability assay (AID 1918982); note: nearly all actives have a fitted effect of over 35% in size
How it was run: as §1

[3] = Quantitative High-Throughput drug screen in 47 multiple myeloma cell lines against the NCATS MIPE library collection: KMS34_JCRB cell viability assay (AID 1918985); note: nearly all actives have a fitted effect of over 40% in size; note: potency is the fitted concentration of half-maximal effect
How it was run: as §1

[4] = Quantitative High-Throughput drug screen in 47 multiple myeloma cell lines against the NCATS MIPE library collection: OCIMY5_PLB cell viability assay (AID 1918988); note: potency is the fitted concentration of half-maximal effect; nearly all actives have a fitted effect of over 65% in size
How it was run: as §1

[5] = Quantitative High-Throughput drug screen in 47 multiple myeloma cell lines against the NCATS MIPE library collection: OPM1_PLB cell viability assay (AID 1918989); note: nearly all actives have a fitted effect of over 40% in size; note: potency is the fitted concentration of half-maximal effect
How it was run: as §1

[6] = Quantitative High-Throughput drug screen in 47 multiple myeloma cell lines against the NCATS MIPE library collection: U266_ATCC cell viability assay (AID 1919864); note: nearly all actives have a fitted effect of over 35% in size; note: potency is the fitted concentration of half-maximal effect;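 for viability (% of DMSO control): 0% = media-only wells without cells and 100% = DMSO-only wells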
How it was run: as §1

[7] = Quantitative High-Throughput drug screen in 47 multiple myeloma cell lines against the NCATS MIPE library collection: XG6_PLB cell viability assay (AID 1919865); note: nearly all actives have a fitted effect of over 40% in size; note: potency is the fitted concentration of half-maximal effect
How it was run: as §1

[8] = Quantitative High-Throughput drug screen in 47 multiple myeloma cell lines against the NCATS MIPE library collection: XG1_PLB cell viability assay (AID 1919866); note: nearly all actives have a fitted effect of over 35% in size; note: potency is the fitted concentration of half-maximal effect
How it was run: as §1

[9] = Quantitative High-Throughput drug screen in 47 multiple myeloma cell lines against the NCATS MIPE library collection: UTMC2_PLB cell viability assay (AID 1919868); details: CellTiter-Glo ATP luminescence, 48 h; viability (% of DMSO control): at 45.8 µM (top of the series); note: nearly all actives have a fitted effect of over 55% in size; note: potency is the fitted concentration of half-maximal effect;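 for viability (% of DMSO control): 100% = DMSO-only wells and 0% = media-only wells without cells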
How it was run: as §1

[10] = Quantitative High-Throughput drug screen in 47 multiple myeloma cell lines against the NCATS MIPE library collection: OPM2_DSMZ cell viability assay (AID 1919872); note: nearly all actives have a fitted effect of over 30% in size
How it was run: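 qHTS of the MIPE 4.0 collection: 500 myeloma cells/well, 48 h drug exposure at 37C in 5% CO2, then CellTiter-Glo for 5 min at room temperature before luminescence reading.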

[11] = Quantitative High-Throughput drug screen in 47 multiple myeloma cell lines against the NCATS MIPE library collection: KMS28BM_JCRB cell viability assay (AID 1919874); note: nearly all actives have a fitted effect of over 35% in size; note: potency is the fitted concentration of half-maximal effect
How it was run: as §1

[12] = Quantitative High-Throughput drug screen in 47 multiple myeloma cell lines against the NCATS MIPE library collection: KMS28PE_JCRB cell viability assay (AID 1918983); note: nearly all actives have a fitted effect of over 35% in size; note: potency is the fitted concentration of half-maximal effect
How it was run: as §1

[13] = Quantitative High-Throughput drug screen in 47 multiple myeloma cell lines against the NCATS MIPE library collection: SKMM1_PLB cell viability assay (AID 1919863); details: SKMM1 myeloma viability, CellTiter-Glo ATP, 48 h; viability: hits give low values; note: nearly all actives have a fitted effect of over 35% in size; note: potency is the fitted concentration of half-maximal effect
How it was run: as §1

[14] = Quantitative High-Throughput drug screen in 47 multiple myeloma cell lines against the NCATS MIPE library collection: PE2_PLB cell viability assay (AID 1919869); note: nearly all actives have a fitted effect of over 35% in size; note: potency is the fitted concentration of half-maximal effect
How it was run: as §1

[15] = Quantitative High-Throughput drug screen in 47 multiple myeloma cell lines against the NCATS MIPE library collection: RPMI8226_ATCC cell viability assay (AID 1919871); note: nearly all actives have a fitted effect of over 30% in size; note: potency is the fitted concentration of half-maximal effect
How it was run: as §1

[16] = Quantitative High-Throughput drug screen in 47 multiple myeloma cell lines against the NCATS MIPE library collection: KMS11_JCRBsus cell viability assay (AID 1919873); note: nearly all actives have a fitted effect of over 50% in size; note: potency is the fitted concentration of half-maximal effect
How it was run: as §1

[17] = Quantitative High-Throughput drug screen in 47 multiple myeloma cell lines against the NCATS MIPE library collection: L363_DSMZ cell viability assay (AID 1918984); note: nearly all actives have a fitted effect of over 40% in size; note: potency is the fitted concentration of half-maximal effect
How it was run: as §1

[18] = Quantitative High-Throughput drug screen in 47 multiple myeloma cell lines against the NCATS MIPE library collection: OCIMY7_PLB cell viability assay (AID 1918987); details: OCI-MY7 myeloma viability, CellTiter-Glo ATP, 48 h; viability (% of DMSO): at 45.8 µM (top of the series); note: potency is the fitted concentration of half-maximal effect; nearly all actives have a fitted effect of over 65% in size
How it was run: as §1

[19] = Quantitative High-Throughput drug screen in 47 multiple myeloma cell lines against the NCATS MIPE library collection: VP6_DJ cell viability assay (AID 1919867); note: nearly all actives have a fitted effect of over 40% in size; note: potency is the fitted concentration of half-maximal effect;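 for viability (% of DMSO): 100% = DMSO-only wells and 0% = wells with media alone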
How it was run: as §1

C[C@]12CC[C@@H]3c4ccc(O)cc4CC[C@H]3[C@H]1C[C@@H](O)[C@H]2O
active: Potency [4] 3.32 µM | Potency [6] 18.7 µM | Potency [7] 5.9 µM
inactive: Potency [1] | Potency [2] | Potency [3] | Potency [5] | Potency [8] | Potency [9] | Potency [10] | Potency [11]

Cc1ccc([C@@H]2O[C@H](CO)[C@@H](O)[C@H](O)[C@@H]2O)cc1Cc1ccc(-c2ccc(F)cc2)s1
inactive: Potency [12] | viability [13] 118% | Potency [9] | Potency [15]
active: Potency [1] 18.7 µM | Potency [3] 23.5 µM | Potency [5] 20.9 µM | Potency [14] 18.7 µM | Potency [16] 23.5 µM

O=C1NC(=O)C(=Cc2ccc3nccnc3c2)S1
active: Potency [1] 8.12 µM | Potency [12] 10.2 µM | Potency [17] 0.115 µM | Potency [18] 2.29 µM | Potency [5] 6.45 µM | Potency [13] 6.45 µM | Potency [8] 6.45 µM | Potency [9] 3.63 µM | Potency [11] 7.24 µM
inactive: Potency [10]

O=c1cc(N2CCOCC2)oc2c(-c3cccc4c3sc3ccccc34)cccc12
active: Potency [1] 16.6 µM | Potency [12] 14.8 µM | Potency [17] 8.33 µM | Potency [18] 1.18 µM | Potency [4] 20.9 µM | Potency [5] 4.18 µM | Potency [13] 11.8 µM | Potency [7] 5.9 µM | Potency [8] 6.62 µM | Potency [9] 5.9 µM | Potency [14] 9.35 µM | Potency [11] 3.72 µM
inactive: Potency [6]

COC(=O)C1=CO[C@@H](O)[C@@H]2C(CO)=CC[C@@H]12
inactive: Potency [2]
active: Potency [1] 18.7 µM | Potency [14] 20.9 µM | Potency [15] 20.9 µM

COc1ccc(C2CC(c3ccccc3)=NN2c2ccc(S(N)(=O)=O)cc2)cc1 (centres undefined)
inactive: Potency [12] | Potency [6] | Potency [10]
active: Potency [1] 16.6 µM | Potency [17] 16.6 µM | Potency [5] 20.9 µM | Potency [7] 18.7 µM | Potency [19] 16.6 µM | Potency [14] 23.5 µM

Nc1ncnc2ccccc12
active: Potency [18] 14.8 µM | Potency [4] 26.4 µM | Potency [8] 7.43 µM
inactive: Potency [1] | Potency [2] | Potency [5] | Potency [6] | Potency [19] | Potency [10] | Potency [16] | Potency [11]

CCOC(=O)O[C@]1(C(=O)OCCl)CC[C@@H]2[C@H]3CCC4=CC(=O)C=C[C@]4(C)[C@@H]3[C@@H](O)C[C@@]21C
inactive: Potency [1] | Potency [12] | Potency [17] | viability [13] 124% | Potency [7] | Potency [8] | Potency [14] | Potency [10] | Potency [11]
active: Potency [19] 20.9 µM | Potency [15] 0.118 µM | Potency [16] 0.264 µM

— PubChem BioAssay (NCATS)
